# Results as given in PubChem BioAssay (NCI).
# About 83,000 compounds went through this panel and 20% of them were active in at least one assay; those are over-represented in the sample as a whole.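 Testing used 96-well plates and a 48-hour single-concentration exposure. Example: -40 means 40% of the starting cells died.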 Values without a mark were called inactive. Active and inactive are the calls of the source. The calls were made as follows: active = growth percent below 10; inactive = the rest.
# System: HCT-15 colon
# Assay: NCI-60 one-dose screen, 48 h (100 = growth as untreated, 0 = no growth, -100 = all killed)
# Conditions: 10 µM unless noted
row,SMILES,growth
1,COc1ccc(CCN2C(=O)C(C)(C)SC2=S)cc1OC,101%
2,Cc1nnc2nc(N)[nH]n2c1=O,99.4%
3,COc1cccc(-c2nn(-c3ccccc3)cc2-c2ccnc(NCCNS(=O)(=O)c3cccc(F)c3)c2)c1,24.3%
4,Cc1cc(Cl)c2c(N(C)C)cccc2n1,94.1%
5,COc1ccccc1-n1cnc(N)c1C(=O)c1cc(OC)c(OC)c(OC)c1,35.5%
6,Cc1cc(N2CCCCC2)nc(N(CCNc2ccnc3cc(Cl)ccc23)Cc2ccco2)n1,13.8%
7,N#CC1=C(N)Oc2c(c(N)nn2-c2ccccc2)C1c1ccc(Cl)cc1Cl (stereo not given),100%
8,COc1ccc(NC(=O)c2ccc3c(c2)nc(-c2cc4ccccc4[nH]c2=O)n3-c2cc(C(C)(C)C)[nH]n2)cc1,95.5%
9,N#CC1=C(N)Oc2c(sc3c(F)cccc23)C1c1ccc(Cl)cc1 (stereo not given),23.9%
10,Cc1ccc(Cc2cnc(NC(=O)/C=C/c3cccc(C)c3)s2)cc1,7.04% (active)
11,Oc1cccc2oc(=S)[nH]c12,102%
12,COc1cc(/C=C/c2cc(/C=C/c3ccc(O)c(OC)c3)n(-c3ccccc3)c(=O)n2)ccc1O,80.8%
13,NC(=O)NCC1CCCCC1,94.5%
14,N#Cc1cnc2cc(OC[C@@H](O)CO)c(NC(=O)CC3CSSC3)cc2c1Nc1ccc(OCc2cccc(F)c2)c(Cl)c1,22%
15,CC(=O)OCCCCCCn1c2ccccc2c2c3c(c4c5ccccc5n(C)c4c21)C(=O)N(O)C3=O,69.5%
